# Results as given in PMC12701074.
# Columns and labels:
# [1] = target: Histone H2B type 1-L (UniProt Q99880); assay: cross-linking mass spectrometry
# [2] = target: DNA topoisomerase 1 (UniProt P11387); assay: cross-link between two proteins; cross-linking mass spectrometry
# [3] = target: Large ribosomal subunit protein eL36 (UniProt Q9Y3U8); assay: as above
# [4] = target: Probable ATP-dependent RNA helicase DDX5 (UniProt P17844); assay: as above
# [5] = target: Small ribosomal subunit protein uS17 (UniProt P62280); assay: as above
# [6] = target: Histone H2B type 1-B (UniProt P33778); assay: as above
# [7] = target: Histone H4 (UniProt P62805); assay: as above
# [8] = target: Large ribosomal subunit protein eL24 (UniProt P83731); assay: as above
# [9] = target: Large ribosomal subunit protein uL18 (UniProt P46777); assay: as above
# [10] = target: Large ribosomal subunit protein uL2 (UniProt P62917); assay: as above
# [11] = target: Small ribosomal subunit protein uS12 (UniProt P62266); assay: as above
# [12] = target: Peptidyl-prolyl cis-trans isomerase A-like 4A (UniProt Q9Y536); assay: as above
# [13] = target: Small ribosomal subunit protein eS6 (UniProt P62753); assay: as above
# [14] = target: Small ribosomal subunit protein uS9 (UniProt P62249); assay: as above
# Sequence of Peptidyl-prolyl cis-trans isomerase A-like 4A (Q9Y536 whole entry): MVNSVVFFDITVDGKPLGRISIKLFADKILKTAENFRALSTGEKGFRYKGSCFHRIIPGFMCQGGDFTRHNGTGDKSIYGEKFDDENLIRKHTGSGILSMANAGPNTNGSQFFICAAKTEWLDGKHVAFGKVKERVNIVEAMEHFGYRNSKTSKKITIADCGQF
# Sequence of DNA topoisomerase 1 (P11387 whole entry): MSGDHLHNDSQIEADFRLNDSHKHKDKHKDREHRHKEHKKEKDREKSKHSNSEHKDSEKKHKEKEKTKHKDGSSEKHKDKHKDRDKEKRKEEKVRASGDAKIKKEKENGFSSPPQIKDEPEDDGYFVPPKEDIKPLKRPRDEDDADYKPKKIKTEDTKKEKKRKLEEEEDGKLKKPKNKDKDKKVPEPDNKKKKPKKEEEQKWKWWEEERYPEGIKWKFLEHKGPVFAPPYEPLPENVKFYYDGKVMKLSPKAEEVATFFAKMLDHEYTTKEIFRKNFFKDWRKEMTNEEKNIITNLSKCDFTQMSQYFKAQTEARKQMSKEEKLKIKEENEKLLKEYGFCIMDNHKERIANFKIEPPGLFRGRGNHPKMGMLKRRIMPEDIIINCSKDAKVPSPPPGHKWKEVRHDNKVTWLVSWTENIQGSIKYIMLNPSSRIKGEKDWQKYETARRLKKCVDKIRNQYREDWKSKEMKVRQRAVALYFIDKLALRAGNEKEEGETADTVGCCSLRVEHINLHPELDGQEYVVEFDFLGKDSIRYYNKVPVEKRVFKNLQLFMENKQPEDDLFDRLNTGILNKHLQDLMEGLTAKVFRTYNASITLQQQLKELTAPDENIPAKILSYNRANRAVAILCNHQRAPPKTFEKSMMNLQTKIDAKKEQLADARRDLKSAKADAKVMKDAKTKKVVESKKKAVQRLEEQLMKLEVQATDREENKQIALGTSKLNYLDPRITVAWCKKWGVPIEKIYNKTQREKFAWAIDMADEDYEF
# Sequence of Probable ATP-dependent RNA helicase DDX5 (P17844 whole entry): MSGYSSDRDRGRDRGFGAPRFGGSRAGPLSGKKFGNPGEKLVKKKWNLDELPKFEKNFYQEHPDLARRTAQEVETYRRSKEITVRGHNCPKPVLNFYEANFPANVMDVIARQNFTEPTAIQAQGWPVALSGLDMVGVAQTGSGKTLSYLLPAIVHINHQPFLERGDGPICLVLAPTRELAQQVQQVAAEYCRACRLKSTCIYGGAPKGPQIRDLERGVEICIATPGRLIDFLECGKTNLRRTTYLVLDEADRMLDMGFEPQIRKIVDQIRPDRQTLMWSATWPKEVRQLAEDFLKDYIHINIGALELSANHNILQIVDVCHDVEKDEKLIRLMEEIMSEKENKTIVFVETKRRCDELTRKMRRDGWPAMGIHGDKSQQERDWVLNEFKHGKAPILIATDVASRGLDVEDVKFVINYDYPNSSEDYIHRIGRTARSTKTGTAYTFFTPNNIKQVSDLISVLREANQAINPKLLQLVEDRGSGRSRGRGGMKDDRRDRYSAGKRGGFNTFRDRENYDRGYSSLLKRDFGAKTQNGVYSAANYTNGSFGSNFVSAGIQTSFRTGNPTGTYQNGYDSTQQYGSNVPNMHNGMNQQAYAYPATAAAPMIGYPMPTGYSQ
substance,measurement,setting,value
"Actin, cytoplasmic 1, P60709",listed as a hit,[1],yes
"Histone H1.4, P10412",listed as a hit,[2],yes
same,listed as a hit,[3],yes
same,listed as a hit,[4],yes
same,listed as a hit,[5],yes
"Large ribosomal subunit protein uL22, P18621",listed as a hit,[6],yes
"Large ribosomal subunit protein eL33, P18077",listed as a hit,[6],yes
"Small ribosomal subunit protein eS1, P61247",listed as a hit,[7],yes
"Small ribosomal subunit protein uS5, P15880",listed as a hit,[7],yes
"Histone H4, P62805",listed as a hit,[8],yes
"Histone H2B type 1-B, P33778",listed as a hit,[9],yes
same,listed as a hit,[10],yes
same,listed as a hit,[11],yes
"Histone H2B type 1-C/E/F/G/I, P62807",listed as a hit,[12],yes
"Large ribosomal subunit protein uL4, P36578",listed as a hit,[13],yes
"Large ribosomal subunit protein eL27, P61353",listed as a hit,[14],yes
